From PubChem BioAssay come the findings set out here.

A word on the AC50: it is the concentration at which the activity in the assay is half-maximal. For orientation: IC50 means the concentration that inhibits the measured activity by half.

Assay [1] in a line: growth inhibition of DIPG glioma cells, dose response, cell-based, JHH-DIPG-1, MIPE4.0, CellTiter-Glo, qHTS (AID 1347062; cut-off not given, nearly all actives have AC50 up to about 27 µM;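 as to AC50: cells exposed to compound for two days before readout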). The note with it: JHH-DIPG-1 viability, CellTiter-Glo ATP luminescence.
Assay [2] is described as follows: growth inhibition of DIPG glioma cells, dose response, cell-based, SU-DIPG-IV, MIPE4.0, CellTiter-Glo, qHTS (AID 1347063).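 Also: compound exposure lasted 48 hours before the viability readout.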 The settings on record: SU-DIPG-IV viability, CellTiter-Glo ATP luminescence. (Cellular ATP, detected with luciferase, serves as a proxy for viable cell number.)
Assay [3] can be described thus: SU-DIPG-VI glioma cell viability, MIPE4.0 library, CellTiter-Glo luminescence, qHTS (AID 1347066).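 Also: cells exposed to compound for 48 hours before readout.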 The settings on record: CellTiter-Glo ATP luminescence.
Assay [4] can be described thus: JHH-DIPG-1 glioma cell viability, MIPE5.0 library, CellTiter-Glo luminescence, qHTS (AID 1347067; cut-off not given, nearly all actives have AC50 up to about 26 µM;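 also: cells exposed to compound for 48 hours before readout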). The note with it: JHH-DIPG-1 glioma viability, CellTiter-Glo ATP luminescence.
Assay [5] is described as follows: SU-DIPG-XXV glioma cell viability, MIPE5.0 library, qHTS (AID 1347068; cut-off not given, nearly all actives have IC50 up to about 30 µM;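 as to IC50: cells exposed to compound for 48 hours before viability readout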). (In general: In qHTS, concentration-response curves come from the screen itself.)
Assay [6] in a line: growth inhibition of DIPG glioma cells, dose response, cell-based, SU-DIPG-XIII, MIPE5.0, CellTiter-Glo, qHTS (AID 1347064; cut-off not given, nearly all actives have AC50 up to about 23 µM;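 as to AC50: cells exposed to compound for 48 hours before the viability read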). The note with it: SU-DIPG-XIII viability, CellTiter-Glo ATP luminescence.
A short description of assay [7]: sensitizers of A549 cells to miR-34 induction, primary screen, imaging, A549 dox-inducible miR-34, nuclei and caspase counts (AID 1347080;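 active = compounds whose cell count with miR-34 switched on is under 0.7 times the count with it off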). The note with it: A549 miR-34 inducible, Hoechst nuclei count, 48 h.
A short description of assay [8]: survival rescue of mitochondrial mutant cells in low glucose, primary screen, MELAS cybrids, Rieske KO mouse fibroblasts, CellTiter-Glo (AID 1508586;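 active = mean z-score across replicates of 1.96 or higher in either the MELAS or the Rieske mutant cell line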;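 also: z relative to plate mean and SD of compound and empty wells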).
Assay [9] can be described thus: viability loss in pontine glioma line – cell-based, SU-DIPG-XXV, MIPE5.0, CellTiter-Glo, qHTS, dose response (AID 1347065; cut-off not given, nearly all actives have AC50 up to about 26 µM;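 also: cells exposed to compound for 48 hours before ATP readout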). The settings on record: CellTiter-Glo ATP luminescence.
Assay [10] is described as follows: modifiers of HSF1 nuclear foci, imaging, Selleck Cancer Library (AID 1347162; in the data active = plate-normalised HSF1 focus index below about 0.46). The settings on record: human cells, at 10 µM; SSMD: measured here: HSF1 foci SSMD mean; cell count: measured here: cell number; plate-normalised HSF1 focus index: stronger effect = lower value.
[11] abbreviates: stronger effect = lower value, cell number ratio, induced over uninduced.
The mark [12] stands for this setting: measured here: relative caspase fold change +Dox/-Dox.
Where [13] appears, read: measured here: total cells with miR-34 induction, stronger effect = lower value.
Where [14] appears, read: measured here: total cells without miR-34 induction.
Where [15] appears, read: MELAS cybrid survival, CellTiter-Glo 48 h, stronger effect = higher value.
The mark [16] stands for this setting: Rieske KO mouse fibroblast survival, CellTiter-Glo 72 h.

“And” between values parts separate entries of the source, which are not always exact repeats. Equal values may be shown once. Inconclusive results are not listed. The source made the active and inactive calls. Unless noted, the limit is not given here; nearly all actives have AC50 up to about 30 µM.

In the case of `Cc1ccccc1C(C(=O)NC1CCCCC1)N(C(=O)CNc1ccc(C#N)cc1)c1cccc(F)c1` (configuration not stated), the molecule was called inactive in assay [1], in assay [2], in assay [3], in assay [4] and in assay [5].

In the case of `Cc1ccc(-n2[nH]c(C)c(N=Nc3cccc(-c4cccc(C(=O)O)c4)c3O)c2=O)cc1C`, the molecule was called inactive in [1], in assay [6], in assay [4] and in assay [5]. In assay [3], the AC50 is 10.5 µM (active). For the same molecule, the fold change in assay [7] (setting [11]) is 0.913 (inactive); in assay [7] (setting [12]), 1.1. For the same molecule, the cell count in assay [7] (setting [13]) was 6690; in assay [7] (setting [14]) it was 7330. In addition, the z-score in assay [8] (setting [15]) is -0.18 (inactive); in assay [8] (setting [16]), -0.0982.

Regarding `O=c1[nH]c(=O)n([C@H]2C[C@H](O)[C@@H](CO)O2)cc1/C=C/Br`, the molecule was called inactive in assay [1], in assay [2] and in assay [3].

As to `CC(=O)Nc1sc2c(c1-c1nc3ccccc3s1)CNC2`, the AC50 in assay [1] was 23.5 µM (active); in assay [2] it was 20.9 µM (active). For the same molecule, in assay [3], the molecule was called inactive.

As for `NS(=O)(=O)c1ccc(NC2=CC(=O)c3ccccc3C2=O)cc1`, the call in assay [1] was inactive. For the same molecule, the AC50 in [6] is 5.9 µM (active); in assay [9], 11.8 µM (active); in [3], 5.9 µM (active); in [4], 20.9 µM (active).

Turning to `COCCOC(=O)C1=C(C)NC2=C(C(=O)CC(c3ccccc3OC)C2)C1c1cccc(O)c1` (configuration not stated), the molecule was called inactive in assay [1], in assay [3] and in assay [5].

Turning to `Nc1nc(N)c(N=O)c(OCC2CCCCC2)n1`, the results for the AC50 in assay [1], in [2] and in [3] were 14.8 µM (active), 4.69 µM (active) and 14.8 µM (active), respectively. Also, the IC50 in assay [5] is 14.8 µM (active). Further, the fold change is 0.992 (inactive) and 0.824 (inactive) in assay [7] (setting [11]); 0.923 and 0.352 in [7] (setting [12]). For the same molecule, the cell count in [7] (setting [13]) was 8650 and 6730; in assay [7] (setting [14]) it was 8720 and 8160; in assay [10], 6960. For the same molecule, the SSMD in assay [10] was 2.32. Also, in [10], the plate-normalised HSF1 focus index was 1.14 (inactive). The z-score in [8] (setting [15]) was -0.213 (inactive); in assay [8] (setting [16]), -2.45.

As for `C[C@H](c1ccc(F)cc1CCCC(=O)O)N(c1cc(F)ccc1F)S(=O)(=O)c1ccc(Cl)cc1`, the molecule was called inactive in assay [1], in assay [2], in assay [3], in assay [4] and in assay [5].

Consider `Nc1ncnc2c1c(-c1cccc(OCc3ccccc3)c1)cn2C1CC(CN2CCC2)C1` (configuration not stated), for which the AC50 in assay [1] is 11.8 µM (active); in [6], 0.525 µM (active); in assay [9], 0.417 µM (active); in assay [3], 2.96 µM (active); in assay [4] it was 6.61 µM (active). Also, the results for the fold change in assay [7] (setting [11]) and in assay [7] (setting [12]) were 1.02 (inactive) and 0.834, respectively. In addition, the results for the cell count in [7] (setting [13]) and in assay [7] (setting [14]) were 2880 and 2830, respectively. Besides, the z-score in assay [8] (setting [15]) was -0.54 (inactive); in [8] (setting [16]), -0.0242.

Take `COc1ccc2c(Oc3ccc(NC(=O)c4c(C)n(CC(C)(C)O)n(-c5ccccc5)c4=O)cc3F)ccnc2c1`: the call in assay [1], in [6], in assay [3] and in assay [5] was inactive. The concentration at half-maximal activity (AC50) in assay [9] and in assay [4] was 20.9 µM (active) in each case.

As for `CC(=O)NCCC(=O)N[C@@H](CCC(N)=O)C(=O)N[C@@H](CO)C(=O)N[C@@H](CCC(N)=O)C(=O)N[C@@H](CCC(N)=O)C(=O)N[C@H](C(=O)N[C@@H](Cc1ccccc1)C(=O)N[C@]1(C)CCCCCC/C=C\CCC[C@@](C)(C(=O)N[C@@H](CCC(N)=O)C(=O)N[C@@H](CC(N)=O)C(N)=O)NC(=O)[C@H](CC(C)C)NC(=O)[C@H](CC(C)C)NC(=O)[C@@H](CCCNC(=N)N)NC(=O)[C@H](Cc2c[nH]c3ccccc23)NC(=O)[C@H](CC(C)C)NC(=O)[C@H](CC(N)=O)NC1=O)[C@H](C)O`, the call in assay [1], in assay [9], in [4] and in assay [5] was inactive.

As to `COc1cc(OC)cc(-c2ccc3ncc4ccc(=O)n(-c5ccc(N6CCNCC6)c(C(F)(F)F)c5)c4c3c2)c1`, the values for the AC50 in assay [1], in assay [2] and in assay [3] were 16.6 µM (active), 2.64 µM (active) and 13.2 µM (active), respectively.
